Several values for one entry are separate records, joined by “and”; a condition that tells them apart may be missing. Equal values may be shown once. Some structures have more than one record in an assay (separate samples or runs), and their calls can disagree. Activity calls are given as the source filed them. Rule for the calls: active = hit-call score of the fitted dose curve at least 0.9, where 1 is the maximum; inactive = score below 0.9.

One may read the AC50 as the midpoint of the concentration-response curve, whichever way the signal moves.

A short description of one assay: ATG_PXRE_CIS: Attagene CIS-FACTORIAL HepG2 Assay for human Pregnane X Receptor Element (PXRE) (AID 2282957). The note with it: HepG2 Attagene CIS-FACTORIAL PXRE reporter, mRNA; actives raise or lower the signal. Put shortly: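 Multiplexed cis-reporter assay in transiently transfected human HepG2 cells; 24 h chemical exposure. Reporter transcripts quantified by RT-PCR with fluorescent labeling and capillary electrophoresis.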
As to `Cc1cc(Cl)ccc1OCC(=O)O`, the compound was called inactive. `CN(C)C(=S)SSC(=S)N(C)C`: the compound was classed as inactive.

As to `C#CCOS(=O)OC1CCCCC1Oc1ccc(C(C)(C)C)cc1` (stereo not given), the AC50 is 661 nM (active). `CC(C)Oc1cc(-n2nc(C(C)(C)C)oc2=O)c(Cl)cc1Cl`: the AC50 is 284 nM (active). Same read-out and setting: for `CC1=C(C(=O)Nc2ccccc2)SCCO1` the value was 40400 nM (active).

In the case of `COP(N)(=O)SC` (stereo not given), the compound was classed as inactive. Turning to `O=C(Nc1ccccc1)Nc1ccnc(Cl)c1`, the outcome was inactive. On to `CC1COC(Cn2cncn2)(c2ccc(Oc3ccc(Cl)cc3)cc2Cl)O1` (stereo not given), for which the AC50 is 2000 nM (active). For the compound `C=CC1(C)OC(=O)N(c2cc(Cl)cc(Cl)c2)C1=O` (stereo not given), the AC50 was 17.3 µM (active) and 31.1 µM (active) and 33 µM (active); the call was inactive.

A further assay in a line: ATG_RORE_CIS: Attagene CIS-FACTORIAL HepG2 Assay for human RAR-related Orphan Receptor Element (RORE) (AID 2282959). The note with it: HepG2 Attagene cis-factorial RORE reporter, mRNA; actives raise or lower the signal. Put shortly:
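A 24-hour exposure of transfected HepG2 hepatoma cells precedes RNA isolation and reporter RT-PCR. Labeled products are digested with HpaI and resolved by capillary electrophoresis, with gain or loss of signal scored relative to DMSO.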
On to `N#Cc1cc(Br)c(O)c(Br)c1`, for which the AC50 was 50 µM (active). Turning to `O=C(O)COc1nc(Cl)c(Cl)cc1Cl`, the call was inactive. For `COc1cnc(OC)n2nc(NS(=O)(=O)c3c(OCC(F)F)cccc3C(F)(F)F)nc12`, the result was inactive. As for `O=C(O)c1nc(Cl)ccc1Cl`, the compound was called inactive. As to `CCOC(=O)C(Cl)Cc1cc(-n2nc(C)n(C(F)F)c2=O)c(F)cc1Cl` (stereo not given), the call was inactive. As to `CNC(=O)ON=CC(C)(C)SC`, the compound was called inactive. On the same count and under the same terms, for `CCNc1nc(Cl)nc(NCC)n1` the value was “inactive”; for `N#CC(CCc1ccc(Cl)cc1)(Cn1cncn1)c1ccccc1` (stereo not given), “inactive”; for `CCOP(=S)(OCC)SCn1c(=O)oc2cc(Cl)ccc21`, “inactive”. In the case of `CS/C(C)=N/OC(=O)N(C)SN(C)C(=O)O/N=C(\C)SC`, the call was inactive. Still for that read-out and setting: for `Fc1ccc(Oc2ccnc3cc(Cl)cc(Cl)c23)cc1` the value was “inactive”; for `CCON=C(CC)C1=C(O)CC(c2c(C)cc(C)cc2C)CC1=O` (stereo not given), “inactive”. Regarding `Cc1ccc(-c2c(Cl)nc(C#N)n2S(=O)(=O)N(C)C)cc1`, the AC50 is 16.3 µM (active).

For `CC(Oc1ccc(Cl)cc1Cl)C(=O)O` (stereo not given), the result was inactive. Take `CCOc1cc(Oc2ccc(C(F)(F)F)cc2Cl)ccc1[N+](=O)[O-]`: the AC50 was 29.8 µM (active). Take `CCNc1nc(Cl)nc(NC(C)C)n1`: the call was inactive. Regarding `COC(=O)C(C)Oc1ccc(Oc2ccc(Cl)cc2Cl)cc1` (stereo not given), the result was inactive. Same read-out and setting: for `Cc1cc(Cl)ccc1OCC(=O)O` the value was “inactive”; for `CN(C)C(=S)SSC(=S)N(C)C`, “inactive”. As for `C#CCOS(=O)OC1CCCCC1Oc1ccc(C(C)(C)C)cc1` (stereo not given), the AC50 was 2.4 µM (active). Regarding `CC(C)Oc1cc(-n2nc(C(C)(C)C)oc2=O)c(Cl)cc1Cl`, the result was inactive. On the same count and under the same terms, then `CC1=C(C(=O)Nc2ccccc2)SCCO1`, with “inactive”; and `COP(N)(=O)SC` (stereo not given), with “inactive”. As for `O=C(Nc1ccccc1)Nc1ccnc(Cl)c1`, the AC50 is 67.2 µM (active).

Regarding `C=CC1(C)OC(=O)N(c2cc(Cl)cc(Cl)c2)C1=O` (stereo not given), the compound was classed as inactive.

The values are drawn from PubChem BioAssay (EPA / NIEHS).
